# Compound activity (PubChem)
# HEK293 tox: cytotoxicity in counter-screen for GLP-1R inverse agonists | 410,000 compounds, 0.13% hits | HEK293 cAMP-luciferase reporter cells, luminescence, 24 h | Potency, µM (doses to about 38.3 µM), for inactives: top-dose activity change, negative = inhibition, usual class: inhibitors;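 further: loss of luciferase light is scored as toxicity; potency means the concentration at half of the fitted maximal effect; on the % scale 0 is the no-effect control and ±100 the full control effect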
#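 Quantitative HTS format, 1536 wells, 200 cells/uL seeded. Compounds: 23 nL, 24 h, 37 °C. Detection: luciferase reagent, luminescence at 12 min RT; decreased signal taken as cytotoxic.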
# GLP1R inv ag: GLP-1 receptor (human) inverse agonism; P43220; HEK293 GLP-1R CRE-luciferase, luminescence, 24 h; GLP-1R form is constitutively active; Potency, µM (titrated, usually from 38.3 µM), for inactives: at the highest dose activity change, negative = inhibition, hits mostly inhibitors; 410,000 compounds, 1.6% hits; AID 624417; further: potency means the concentration at half of the fitted maximal effect; on the % scale 0 is the no-effect control and ±100 the full control effect; nearly all actives have a fitted effect of over 55% in size
# Target sequence (P43220 whole entry, looked up): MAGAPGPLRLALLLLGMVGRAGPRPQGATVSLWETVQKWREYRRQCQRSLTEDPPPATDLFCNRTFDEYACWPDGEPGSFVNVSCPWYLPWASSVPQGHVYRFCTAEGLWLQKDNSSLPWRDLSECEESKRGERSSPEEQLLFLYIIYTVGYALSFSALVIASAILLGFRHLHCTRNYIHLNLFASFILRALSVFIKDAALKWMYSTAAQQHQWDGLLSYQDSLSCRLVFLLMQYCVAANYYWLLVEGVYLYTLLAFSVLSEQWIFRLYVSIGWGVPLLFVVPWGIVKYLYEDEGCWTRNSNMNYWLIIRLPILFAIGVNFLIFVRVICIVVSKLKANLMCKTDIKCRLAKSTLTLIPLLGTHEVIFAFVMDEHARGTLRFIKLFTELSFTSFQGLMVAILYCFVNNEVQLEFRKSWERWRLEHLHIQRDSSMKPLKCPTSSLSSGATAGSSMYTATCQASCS
#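 Using stably transfected HEK293 (constitutively active GLP-1R, cAMP-luciferase reporter), compounds were incubated 24 hr and luciferase measured by luminescence.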
# TRPML1 ag: activates the human TRPML1 channel | Q9GZU1 | TRPML1-expressing cells, Ca2+ dye fluorescence, FDSS | activation, % (no concentration beside the values) | 410,000 compounds, 0.12% hits; in the data active means activation above about 50%; inconclusive means mostly about 30% to 49%; further: 0% is about no effect
#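 TRPML1-DL cells, Tet-induced overnight (~16 h, 37 degrees C), loaded 45-90 min at room temperature with Ca8 no-wash calcium dye plus quencher. FDSS fluorescence: 10 s baseline, compound pin-transfer, 110 s agonist read, then EC80 54-4 (4uM final) and 110 s antagonist read.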
# GLP-1R agonist: GLP-1 receptor (human) agonism; HEK293 GLP-1R CRE-luciferase, luminescence, 4-6 h; cells express a hypersensitive GLP-1R form; 380,000 compounds, 0.007% hits; AID 624172; Potency, µM (highest dose often 45.6 µM), inactives show at the top dose activation, actives largely listed as activators; further: potency means the concentration at half of the fitted maximal effect; % of control where 0% means no effect
# TRPML1 blocker: blocks the human TRPML1 channel | Q9GZU1 | AID 624415 | activity change, negative = inhibition, % (test concentration not listed) | TRPML1-inducible cells, Ca2+ dye fluorescence, FDSS; stronger effect = lower value; inhibition of EC80 agonist-evoked calcium signal | 390,000 compounds, 0.02% hits; in the data active means activity change below about -50%; inconclusive means between about -30% and that limit;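 further: stimulus is agonist 54-4 at its EC80 concentration; on the % scale 0 is the no-effect control and ±100 the full control effect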
#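 Calcium fluorescence in TRPML1-DL cells induced overnight with Tet: a 110 s read after compound pin addition, then a 110 s antagonist read after challenge with 54-4 at 4 uM final (EC80).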
# * marks the source's active call; other numbers are inactive results; ? = inconclusive; . = not tested or not shown. An excerpt weighted towards active compounds, which were near 1.8% of everything screened. Unless noted, the call rests on the fitted dose curve; in most records, active means well fitted curve in the direction sought with a large enough effect; inconclusive means small, poorly fitted or top-dose-only effect, or another doubt; inactive means no such curve, though single readings can be large; an effect the other way counts as inactive or inconclusive.
SMILES,HEK293 tox,GLP1R inv ag,TRPML1 ag,GLP-1R agonist,TRPML1 blocker
Cn1c(=O)c2[nH]c(N=NN3CCCCC3)nc2n(C)c1=O,-6.9%,11.3%,-0.6,13.4%,7.3
COC(=O)N/N=C/c1cn(CC(C)COc2ccccc2)c2ccccc12 (configuration not stated),-26.9%,10µM*,0.0,-6.9%,7.1
COc1ccccc1CNc1ccc(-c2nc(C)no2)cc1[N+](=O)[O-],-21.1%,?,-0.6,.,19.0
CCNC(=O)Cc1ccc(NC(=O)N2CCCCc3ccccc32)cc1,7.1%,?,-0.6,.,-0.9
O=C(Cn1c(-c2cccs2)cc2cc(Cl)ccc21)NCc1ccccc1,-0.2%,?,-0.1,.,-3.5
CCCN1CCC(=O)N(C(CSc2ccc(Br)cc2)c2ccccc2)CC1 (configuration not stated),.,.,1.4,.,-1.9
COC(=O)c1c(C)c2c(C)cc3ccccn3c-2c1C(=O)OC,1.8%,-18.5%,-1.4,30.5%,-2.4
Cc1cc(C)c(CSc2ncc(-c3ccc([N+](=O)[O-])cc3)[nH]2)c(C)c1,-12.6%,8.91µM*,1.2,-35.9%,-25.2
COC(=O)C1=C(C)N(Cc2ccccc2)C(=O)N[C@H]1c1ccccc1,11.6%,?,2.7,-7.4%,2.4
Cc1ccccc1Nc1c(-c2ccc(N3CCOCC3)cc2)nc2ccc(Cl)cn12,16.5%,10µM*,0.2,.,28.2
C=C1C(=O)O[C@H]2C[C@]3(C)C([C@@H](OC(=O)/C(C)=C/C)[C@H]12)[C@](C)(O)CC[C@H]3O (some centres not stated),2.9%,3.7%,-0.6,-5.6%,16.5
CCCc1cc(=O)[nH]c(Nc2cc(Cl)cc(Cl)c2)n1,-23.6%,?,-0.4,.,4.1
O=C(Cc1cccc(C(F)(F)F)c1)Nc1cccc(S(=O)(=O)N2CCCC2)c1,-8.0%,8.91µM*,1.8,-1.8%,10.8
O=S(=O)(Nc1ccc(Cc2ccncc2)cc1)c1ccc(Cl)c(Cl)c1,10µM*,-0.6%,0.8,1.0%,6.9
Cc1ccc(S(=O)(=O)N(CC(=O)Nc2cccnc2)c2cc(Cl)ccc2C)cc1,-26.4%,10µM*,0.4,.,-15.3
C=CCOc1ccc(/C=C/C(=O)OCC(=O)NCc2cccc(OC)c2)cc1,-2.6%,-20.2%,-0.2,0.6%,-9.4
Cc1ccc(N2C(=O)N(CC(=O)Nc3ccc(C)c(C)c3)C(=O)C2C)cc1 (configuration not stated),-5.2%,10µM*,1.1,-7.8%,8.6
Cc1ccc(C2CN(c3ccccc3)CC2C(=O)c2ccc(F)cc2)cc1 (configuration not stated),40.7%,10µM*,-0.1,-16.0%,6.8
O=C(Nc1cc(NC(=O)c2ccccc2Cl)ccc1Cl)c1ccccc1,-7.0%,?,-0.3,.,?
O=S1(=O)CCOC[C@H](c2ccccc2)N1Cc1ccc(Cl)cc1Cl,.,.,0.0,.,.
CCOC(=O)C1=C(C)NC(C)=C(C(=O)OCC)C1C(=O)OCC(=O)N1c2ccccc2CC1C (configuration not stated),-8.0%,?,-1.1,13.3%,-1.6
COC(=O)c1ccc(C23CC4(C2)[C@H](CN(Cc2cccnc2)[C@@H]4c2ccccc2)C3c2ccc(C(F)(F)F)cc2)cc1 (some centres not stated),-21.1%,?,0.2,4.4%,10.1
CNC(=S)NN=C(C)CCCC(C)=NNC(=S)NC,1.78µM*,?,0.7,-4.2%,10.0
COc1ccc(Cl)cc1NC(=O)Cn1c2ncccc2c(=O)n1-c1ccc(C)c(C)c1,2.0%,11.5%,0.4,.,-13.9
COc1cccc(CNC(=O)c2oc3c(c2C)-c2nn(Cc4cccc(Cl)c4)cc2CC3)c1,11.5%,11.2µM*,0.2,.,-3.0
SMILES,HEK293 tox,GLP1R inv ag,TRPML1 ag,GLP-1R agonist,TRPML1 blocker
Cc1cccc(C)c1NC(=O)Cn1c(=O)n(Cc2ccco2)c(=O)c2ccc(C(=O)NC3CCCC3)cc21,3.2%,9.4%,1.5,8.6%,22.8
CC(C)c1ccc(NC2CCCN(C(=O)c3ccsc3)C2)cc1 (configuration not stated),20.8%,10µM*,1.5,-1.0%,7.8
CC(C)NC(=O)c1ccc(Cn2c(SCC(N)=O)nc3ccccc3c2=O)cc1,-0.3%,-0.9%,0.1,-2.2%,-15.4
CO[C@H](C(=O)[C@@H](O)[C@@H](C)O)C1Cc2cc3cc(O[C@H]4C[C@@H](O[C@H]5C[C@@H](O)[C@H](O)[C@@H](C)O5)[C@@H](O)[C@@H](C)O4)c(C)c(O)c3c(O)c2C(=O)[C@H]1O[C@H]1C[C@@H](O[C@H]2C[C@@H](O[C@H]3C[C@](C)(O)[C@H](O)[C@@H](C)O3)[C@H](O)[C@@H](C)O2)[C@H](O)[C@@H](C)O1 (some centres not stated),.,.,.,-1.0%,.
COc1ccc(F)c(CN2CCCC(CO)(Cc3cccc(Cl)c3)C2)c1 (configuration not stated),-6.6%,?,.,9.7%,.
COc1ccccc1/C=C/CN1CCCC(CO)(Cc2cccc(Cl)c2)C1 (configuration not stated),?,11.2µM*,0.1,13.3%,0.3
